Most compounds without a hit are left out; they make up all but 19% or so of the library.
TDP1 cell CPT = qHTS for Inhibitors of human tyrosyl-DNA phosphodiesterase 1 (TDP1): qHTS in cells in presence of CPT; chicken DT40 Tdp1-/-;hTDP1 cells + 20 nM CPT, ATP luminescence, 48 h; Potency, µM (series often up to 46.2 µM), for the others: at the top dose activity change, negative = growth inhibition, usual class: inhibitors; actives 12% (n = 420,000); AID 686979, 2013; further: potency means the concentration at half of the fitted maximal effect; nearly all actives have a fitted effect of over 55% in size
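Cell growth measured by CellTiter-Glo luminescence after a minimum 48 h, 37 C compound exposure with 20 nM CPT in Tdp1-knockout DT40 cells stably expressing hTDP1, seeded 400/well; qHTS titration format.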
HT1080-NT tox = qHTS for induction of synthetic lethality in tumor cells producing 2HG: qHTS for the HT-1080-NT fibrosarcoma cell line | actives 1.6% (n = 360,000) | Potency, µM (doses to about 46.1 µM), inactives show at the highest dose activity, negative = less viability, usual class: cytotoxic | HT-1080-NT fibrosarcoma viability, CellTiter-Glo ATP luminescence, 48 h;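 further: NT is the 2HG producing partner of a matched IDH1 knockdown line; potency means the concentration at half of the fitted maximal effect; 0% = DMSO-treated cells and -100% = media-only wells without cells; nearly all actives have a fitted effect of over 55% in size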
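Luminescent CellTiter-Glo readout after 48 hours of compound exposure at 37 degrees C defined viability of HT-1080-NT cells. Activity was normalized to DMSO wells and cell-free media wells; concentration-response curves were fitted and assigned curve classes.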
DT40 TDP1 no CPT = qHTS for Inhibitors of human tyrosyl-DNA phosphodiesterase 1 (TDP1): qHTS in cells in absence of CPT | Potency, µM (titrated, usually from 46.2 µM), for inactives: at the highest dose activity change, negative = growth inhibition, most hits filed as inhibitors | actives 15% (n = 420,000) | DT40 Tdp1-/- hTDP1 cells, no CPT, ATP luminescence, 48 h; further: potency means the concentration at half of the fitted maximal effect; nearly all actives have a fitted effect of over 55% in size
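DT40 Tdp1-/-;hTDP1 cells, no CPT (DMSO vehicle only), 400 cells/well; compounds pin-transferred; ≥48 hr, 37 °C; CellTiter-Glo 30 min RT dark, luminescence read.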
IL-1B inflam inh = qHTS for Inhibitors of Inflammasome Signaling: IL-1-beta AlphaLISA Primary Screen | THP-1 LPS/ATP IL-1B secretion, AlphaLISA, 16 h; stronger effect = lower value | activity change, % at 57.5 µM | actives 4.7% (n = 360,000) | AID 743279, 2014; in the data active means activity change below about -50%; inconclusive means mostly about -30% to -49%
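THP-1 cells pretreated 1 hr with compounds (up to 57.5 uM final), then stimulated with LPS (250 ng/mL final) plus ATP (1.25 mM final); secreted IL-1B measured by AlphaLISA after 16 hr, decreased signal indicating inhibition.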
HT1080 IDH1KD tx = qHTS for induction of synthetic lethality in tumor cells producing 2HG: qHTS for the HT-1080-IDH1KD cell line; HT-1080 IDH1 knockdown viability, ATP luminescence, 48 h; Potency, µM (titrated, usually from 46.1 µM), without a hit: top-dose activity, negative = toxicity, actives largely listed as cytotoxic; actives 2% (n = 360,000); AID 686971, 2013;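 further: potency means the concentration at half of the fitted maximal effect; 0% = DMSO wells and -100% = cell-free medium wells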
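IDH1KD HT-1080 cells, 750/well, RPMI + 5% FBS; compound pinned after 2 h settling; 48 h, 37 °C; CellTiter-Glo luminescence; % activity normalised to DMSO and no-cell wells; curves fitted, classed by r2 and efficacy.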
* hit, by the source's call; ? = inconclusive; nt = no result shown; [ ] = remark or other dose. Unless noted, the call rests on the fitted dose curve; in most records, active means well fitted curve in the direction sought with a large enough effect; inconclusive means small, poorly fitted or top-dose-only effect, or another doubt; inactive means no such curve, though single readings can be large; an effect the other way counts as inactive or inconclusive. Unless noted, on the % scale 0 is the no-effect control and ±100 the full control effect.

SMILES	TDP1 cell CPT	HT1080-NT tox	DT40 TDP1 no CPT	IL-1B inflam inh	HT1080 IDH1KD tx
CC1CCC(C(C)C)C(OCC(O)CNC(C)c2ccccc2)C1 (centres undefined)	?	14.6µM*	14.6µM*	-107.9*	?
CN1/C(=C/C(=O)c2nc(S(C)(=O)=O)ncc2Cl)C(C)(C)c2ccccc21	0.581µM*	?	0.461µM*	-100.1*	4.61µM*
COC(=O)Cc1c(C)c2ccc(OCC(=O)N(C)C3CCS(=O)(=O)C3)cc2oc1=O (centres undefined)	-12.2%	-1.9%	8.1%	-1.0	10.6%
COC(=O)[C@@]1(Cc2ccc(F)cc2)[C@H]2c3cc(C(=O)N4CCCC4)n(Cc4ccc(Cl)c(C(F)(F)F)c4)c3C[C@H]2CN1C(=O)c1ccccc1	20.6µM*	?	20.6µM*	-5.1	?
O=C(Nc1cccc(Cl)c1N1CCCCC1)c1ccc2c(c1)OCCO2	?	?	20.6µM*	-3.7	?
CCN(CC)S(=O)(=O)c1ccc(NC(=O)c2ccc(Sc3nncn3C)c([N+](=O)[O-])c2)cc1	?	-0.6%	?	-90.9*	1.6%
COc1cnc(-c2ccccn2)nc1Oc1c(C)cccc1C	3.26µM*	-7.0%	3.26µM*	41.3	?
O=C(c1cccc(S(=O)(=O)N2CCc3ccccc32)c1)N1CCCC(C(F)(F)F)C1 (centres undefined)	10.3µM*	-12.5%	20.6µM*	16.1	-4.2%
Cc1ncc(COCc2ccccc2)c(CO)c1OCc1ccccc1	?	7.2%	?	-1.4	6.5%
CC[C@@]1(O)C[C@H](O[C@H]2C[C@H](N(C)C)[C@H](O[C@H]3C[C@H](O)[C@H](O[C@H]4CCC(=O)[C@H](C)O4)[C@H](C)O3)[C@H](C)O2)c2c(cc3c(c2O)C(=O)c2c(O)cccc2C3=O)[C@H]1C(=O)OC	0.211µM*	nt	0.237µM*	nt	nt
Cn1c(N/N=C/c2ccccc2)nc2sc3c(c2c1=O)CCC3	?	-12.9%	?	25.1	-28.3%
CCOCCN1CCN(C(=O)CN2CCCC2=O)CC1	-0.3%	12.5%	-2.7%	12.1	28.0%
CCC(C)c1ccc(S(=O)(=O)N2CCN(CC(O)COCC3CCCO3)CC2)cc1 (centres undefined)	-2.9%	0.8%	-12.2%	-4.2	1.4%
COc1ccc(N2CCN(CCCNC(=O)Nc3ccccc3)CC2)cc1	?	-2.0%	?	-18.7	8.0%
Cc1cc(OCC(=O)OCC(=O)NCC2CCCO2)ccc1Cl (centres undefined)	-2.4%	8.9%	-22.5%	13.5	5.5%
COC(=O)c1sccc1N/N=C/c1cccc(OC)c1O	3.5%	-11.2%	?	-11.5	0.6%
O=C(NCCC(=O)N(Cc1ccco1)Cc1cccs1)c1ccc([N+](=O)[O-])cc1	?	-8.1%	?	-3.3	-7.1%
CN(C)c1ccc(CNC(=O)c2ccc3nc(Cc4ccccc4)oc3c2)cc1	?	nt	20.6µM*	nt	nt
Cc1nn(C)cc1NC(=O)CCSc1nc(-c2ccco2)cc(C(F)(F)F)n1	-20.8%	-4.6%	?	0.8	-0.3%
Cc1ccccc1NC(=O)Nc1nnc(Cc2ccc([N+](=O)[O-])cc2)s1	-26.0%	-0.2%	-10.2%	-14.1	-22.2%
NS(=O)(=O)c1ccc2nc(NC(=O)Nc3ccc(F)cc3)sc2c1	-5.0%	-17.2%	?	?	?
CCCCC(CC)Cn1c(O)c(/C=C2\C=NN=C2c2ccccc2)sc1=S (centres undefined)	?	-6.1%	?	-104.2*	3.9%
Cc1nc(N2CCCC2)ncc1C(=O)Nc1ccccc1	-28.3%	nt	-10.4%	nt	nt
COc1ccc(NC(=O)c2cc(S(=O)(=O)Nc3ccc(OC)cc3)cs2)cc1	?	-1.3%	29.1µM*	-12.5	-4.7%
O=C(NCC1CCCO1)c1ccc2c(c1)N(Cc1ccc(Cl)cc1)CCS2 (centres undefined)	?	-18.8%	23.1µM*	?	-7.4%
SMILES	TDP1 cell CPT	HT1080-NT tox	DT40 TDP1 no CPT	IL-1B inflam inh	HT1080 IDH1KD tx
CCOC(=O)C1(CC2CCCCO2)CCN(Cc2nc(C(C)C)cs2)CC1 (centres undefined)	16.4µM*	-4.2%	?	?	-22.2%
O=C1S/C(=C/c2ccccc2F)C(=O)N1CCN=C1NS(=O)(=O)c2ccccc21	16.4µM*	-2.9%	?	-97.4*	-8.0%
CC(C)COC(=O)N(C)C[C@@H]1OCc2cnnn2CCCC(=O)N([C@@H](C)CO)C[C@H]1C	2.9%	8.3%	3.0%	12.4	0.0%
OCCCCNCc1cc(Br)ccc1OCc1ccccc1	?	-1.2%	?	?	0.8%
CC(C)Cn1nc(NC(=O)c2cccs2)c2cc3ccccc3nc21	?	-4.5%	8.2µM*	-0.4	-10.0%
CCOc1ccc(NS(=O)(=O)c2ccc(C(=O)NCC(c3ccc(OC)cc3)N3CCOCC3)cc2)cc1 (centres undefined)	-27.4%	-5.6%	?	-9.4	-8.4%
COCCOC(=O)c1c(C)oc2c1cc(NS(=O)(=O)c1ccc(Cl)c(C)c1)c1ccccc12	?	nt	23.1µM*	nt	nt
N#Cc1c2n(c(=S)n(-c3ccc(OC(F)F)cc3)c1=O)CCCCC2	-6.5%	13.1%	?	21.1	-0.6%
O=S(=O)(c1ccc2c(c1)CCN2)N1CCCC1	-4.3%	-0.4%	8.9%	0.0	-6.5%
Cc1ccc(CNC(=O)c2cc3c(s2)-c2ccc(Cl)cc2SC3)cc1	?	nt	-25.8%	nt	nt
COc1ccc2[nH]c3c(N4CC(C)OC(C)C4)ncnc3c2c1 (centres undefined)	?	-15.0%	14.6µM*	-17.2	-2.1%
CCOC(=O)C1CCCN(Cc2nc(N)nc(Nc3ccc(Cl)cc3)n2)C1 (centres undefined)	?	-11.2%	16.4µM*	-5.2	-14.0%
CC(=O)N(C(C)=O)N1C(=O)C2C3c4ccccc4C(c4ccccc43)C2C1=O (centres undefined)	?	20.6µM*	?	-10.3	13µM*
Cc1ccc(C(=O)Nc2ccc(S(=O)(=O)N3CCOCC3)cc2)cc1	-4.7%	-11.3%	-37.7%	-15.4	-2.7%
CCn1cc(C(=O)NCCCN2CCCC(C)C2)c(=O)c2cc(S(=O)(=O)N3CCc4ccccc4C3)ccc21 (centres undefined)	23.1µM*	?	?	-104.5*	20.6µM*
Cc1nn(Cc2ccc(F)cc2)c2sc(C(=O)Nc3nccs3)cc12	-3.1%	-27.4%	-9.2%	19.7	-19.2%
COc1cc(SC)ccc1C(=O)N1CCc2ccccc21	20.6µM*	-2.5%	?	-15.4	-24.4%
C/C(=N\NC(=O)c1ccccc1O)c1cccs1	-12.4%	?	23.1µM*	4.6	?

Compound activity: PubChem, National Center for Advancing Translational Sciences (NCATS)
